{"source": "ChEMBL document CHEMBL4513216", "about": "“Probing the Open Global Health Chemical Diversity Library for Multistage-Active Starting Points for Next-Generation Antimalarials” (ACS Infect Dis, 2020)", "note": "In all, about 69,000 compounds went through this assay and about 8,600 (12%) showed an effect of 50% or more. Only a selection was taken, and strong results are over-represented in it overall."}
{"system": "Plasmodium berghei", "assay": "Screen against P. berghei liver stage (PbLuc), transformed with Luciferase, at 10uM", "assay_type": "functional, HepG2", "conditions": "tested at 10 uM", "units": {"INHIBITION": "%"}}
{"smiles": "COc1ccccc1CCNC(=O)CNCC1CN(C)CCO1", "note": "(centres undefined)", "INHIBITION": 11}
{"smiles": "Cn1ncc2c(N3CCN(C(=O)c4ccsc4)CC3)ncnc21", "INHIBITION": 21.6}
{"smiles": "Cn1ncc2c(=O)[nH]c(CN3CCc4sccc4C3)nc21", "INHIBITION": 13.3}
{"smiles": "CS(=O)(=O)N[C@@H]1CN(C(=O)c2cnccn2)[C@@H]2CCCO[C@@H]21", "INHIBITION": 26.4}
{"smiles": "Cc1cc(CNc2ccc(C(F)(F)F)cc2)no1", "INHIBITION": 30.4}
{"smiles": "NC(=O)N1CCCN(CC(=O)NCCc2c(F)cccc2F)CC1", "INHIBITION": -52.1}
{"smiles": "Cc1cc(NC(=O)NCC(C)N2CCOCC2)n(C)n1", "note": "(centres undefined)", "INHIBITION": -17}
{"smiles": "Cc1cnn(CC2CN(Cc3noc(C4CC4)n3)CCO2)c1", "note": "(centres undefined)", "INHIBITION": -12.2}
{"smiles": "CC(=O)c1ccc(NC(=O)N(CCN(C)C)Cc2ccc(C)s2)cc1", "INHIBITION": 26.6}
{"smiles": "c1cc(CNCc2ccnc(N3CCCCC3)c2)c2c(c1)OCCCO2", "INHIBITION": 70.1}
{"smiles": "Cc1ccc2nc(C(=O)N3CCCC[C@]4(C)NC(=O)CCC[C@H]34)cn2c1", "INHIBITION": -56.2}
{"smiles": "CC(C)Nc1ncnc2c1CCN(C(=O)c1ccccc1F)CC2", "INHIBITION": 32.2}
{"smiles": "O=C(Cc1ccccn1)N1CCN(CC2CC2)c2ncccc2C1", "INHIBITION": 24.5}
{"smiles": "O=C(CN1CCC(c2ccccc2)C1)NCC(F)(F)F", "note": "(centres undefined)", "INHIBITION": 37.8}
{"smiles": "OCC1CCCN1c1cc(NCc2cccs2)ncn1", "note": "(centres undefined)", "INHIBITION": 31.3}
{"smiles": "CC(C)C(=O)NCCNC(=O)C12CCC(=O)N1c1cc(Cl)ccc1S2", "note": "(centres undefined)", "INHIBITION": 57.6}
{"smiles": "CCc1ncc2c(n1)CN(C(=O)CNC(=O)c1ccccc1)C2", "INHIBITION": 30.3}
{"smiles": "Cc1ccccc1CN1CCN(C(=O)c2cnc(C3CC3)[nH]c2=O)CC1", "INHIBITION": 27.5}
{"smiles": "CN(C)CCNC(=O)c1cc(-c2cnc(N3CCCC3)nc2)cn1C", "INHIBITION": 63.7}
{"smiles": "Cn1cncc1CN1CCCC1c1cncc(Oc2ccc(F)cc2)n1", "note": "(centres undefined)", "INHIBITION": 67.7}
{"smiles": "O=c1ccc2c(n1Cc1cccnc1)CCN(C1CCOC1)CC2", "note": "(centres undefined)", "INHIBITION": 39.4}
{"smiles": "COCc1cnc2n1CCN(C(=O)c1cnc3ccccc3c1)C2C", "note": "(centres undefined)", "INHIBITION": 11.3}
{"smiles": "Cn1cnc2cc(CCC(=O)Nc3n[nH]c(C4CC4)n3)ccc21", "INHIBITION": 41.5}
{"smiles": "CCCOCCN1CCN(c2ncnc3[nH]ccc23)CC1", "INHIBITION": -24}
{"smiles": "COc1cc(C2SCC(=O)Nc3ccsc32)cc(OC)c1OC", "note": "(centres undefined)", "INHIBITION": 29.4}
{"smiles": "Cn1c(CCN2CCN(CCc3ccccc3)CC2)nc2ccccc21", "INHIBITION": 49.9}
{"smiles": "COc1c(CNCc2ccc(N(C)C)nc2)c(C)nn1C", "INHIBITION": 11.25}
{"smiles": "CN(C)C(=O)c1cc2c(nc1NCC1CC1)CCN(CC1CC1)CC2", "INHIBITION": 38.2}
{"smiles": "CCC(=O)N1CCN(C(=O)Nc2cccc(N3CCOCC3)c2)CC1", "INHIBITION": 23.2}
{"smiles": "N[C@@H](Cc1ccccc1)c1nnc(S(=O)(=O)Cc2ccccc2)o1", "INHIBITION": 53.8}
{"smiles": "Cc1nc(CSCCC(=O)NCc2ccc(N(C)C)cc2)cs1", "INHIBITION": -58}
{"smiles": "O=C(CCn1cc(Cl)cn1)N1CCC2(CC1)[C@H](O)C[C@@H]2OCCO", "INHIBITION": 75.7}
{"smiles": "Cn1ccnc1C(O)c1ccccc1N1CCN(CC2CCCC2)CC1", "note": "(centres undefined)", "INHIBITION": 13}
{"smiles": "COCC(=O)N1CCCC1c1cccc(C)c1C", "note": "(centres undefined)", "INHIBITION": 17.1}
{"smiles": "CC1CCCN(Cc2ccnc(-c3cccnc3)n2)C1", "note": "(centres undefined)", "INHIBITION": -6.92}
{"smiles": "CCCN1C[C@@H]2CC[C@H]1CN(Cc1ccc(-n3cccn3)cc1)C2", "INHIBITION": 49.5}
{"smiles": "COc1nc2ccn(CCNc3cc(C)ccn3)c(=O)c2cc1C#N", "INHIBITION": 58.3}
{"smiles": "O=C1COC2(CCN(CC3CCOCC3)CC2)CN1Cc1ccccn1", "INHIBITION": 27.4}
{"smiles": "CC(C)N1CCC(CC(=O)NC(C(=O)O)c2cccc(F)c2)CC1", "note": "(centres undefined)", "INHIBITION": 36.7}
{"smiles": "COCc1ccc(CNCc2c(C)nn(C)c2N(C)C)cc1", "INHIBITION": 33.7}
{"smiles": "CNC(=O)NCC(CO)Cc1cccc(OC(F)(F)F)c1", "note": "(centres undefined)", "INHIBITION": -10.3}
{"smiles": "CCn1c(CC2CCN(C(=O)c3cc(C(C)C)n[nH]3)CC2)n[nH]c1=O", "INHIBITION": 41.5}
{"smiles": "CS(=O)(=O)NCc1nnc2n1CCN(CC1CC1)C2", "INHIBITION": 39.2}
{"smiles": "Cc1nnc(C2Cc3ccccc3CN2Cc2c(C)noc2C)o1", "note": "(centres undefined)", "INHIBITION": 19.5}
{"smiles": "CCN(C)c1ncnc2c1CCN(C(=O)c1cnccn1)CC2", "INHIBITION": -66}
{"smiles": "NC(=O)CSc1ccccc1NC(=O)CC1C=CCC1", "note": "(centres undefined)", "INHIBITION": -54.9}
{"smiles": "c1cc(-c2nnc([C@H]3CCN(C4CCCCC4)C3)o2)ccn1", "INHIBITION": -5.77}
{"smiles": "COc1ccc(C(C)NCc2c[nH]nc2C)cc1OC", "note": "(centres undefined)", "INHIBITION": -43}
{"smiles": "COc1ccccc1OC1CCN(c2nc(N)nc3[nH]cnc23)CC1", "INHIBITION": -18.8}
{"smiles": "CC(C(=O)N1CCc2ccccc2C1)N(C)Cc1cscn1", "note": "(centres undefined)", "INHIBITION": 32.9}
{"smiles": "COc1cc(C(=O)N2C[C@@H]3CC[C@H]2CN(Cc2cscn2)C3)ccn1", "INHIBITION": -16.3}
{"smiles": "CC(C)C(C)(C#N)NC(=O)CN1CCCN(Cc2ccccc2F)CC1", "note": "(centres undefined)", "INHIBITION": 82.4}
{"smiles": "Cc1nnc2n1CCN(Cc1csc(-c3ncccn3)n1)C2", "INHIBITION": 26.4}
{"smiles": "Cc1ccc(CN2CCN(c3ncnc4[nH]cnc34)CC2CCO)cc1", "note": "(centres undefined)", "INHIBITION": 20}
{"smiles": "CC(Cn1cccn1)NC(=O)N(C)Cc1ccsc1", "note": "(centres undefined)", "INHIBITION": -1.04}
{"smiles": "COc1cccc(C(CO)NC(=O)Cc2cccc(C)c2)c1", "note": "(centres undefined)", "INHIBITION": 53.4}
{"smiles": "O=C(CCC(=O)N1CCC(Oc2ncccc2Br)CC1)c1ccccc1", "INHIBITION": 45}
{"smiles": "Cn1c(CN2CCCCC2)nnc1C1CCCN(c2ccncc2F)C1", "note": "(centres undefined)", "INHIBITION": -2.43}
{"smiles": "O=C(CCn1cccc1)N1CCc2[nH]nc(COc3ccccc3)c2C1", "INHIBITION": 34.7}
{"smiles": "NCCC(=O)N1CCC2(CC1)CN(C(=O)Cc1cccc(Cl)c1)CCO2", "INHIBITION": -4.76}
{"smiles": "c1cc(NCc2cscn2)cc(OCCN2CCCCC2)c1", "INHIBITION": 56.1}
{"smiles": "COc1ccc2c(c1)OCC(Cc1ccc(N)cn1)C2", "note": "(centres undefined)", "INHIBITION": -93}
{"smiles": "C=Cn1ncc(CN2C[C@@H]3CCCN3C[C@@H]2Cc2ccccc2)c1C", "INHIBITION": 50}
{"smiles": "Cc1nc(-c2ccccc2)ccc1C(=O)N1CCN(CCO)CC1", "INHIBITION": 71.2}
{"smiles": "COc1cc(C(=O)NC(CC(=O)O)c2cccs2)cc(OC)c1C", "note": "(centres undefined)", "INHIBITION": 5.03}
{"smiles": "Cc1cc(C2CCCN2Cc2ccc(C(=O)Nc3nccs3)cc2)on1", "note": "(centres undefined)", "INHIBITION": 7.97}
{"smiles": "CCC(CN1CCCC1)n1cncc1-c1cnn(-c2ccc(F)cc2)c1", "note": "(centres undefined)", "INHIBITION": 43.55}
{"smiles": "CCc1ccc(C2CC(=O)Nc3cc(NS(C)(=O)=O)ccc32)o1", "note": "(centres undefined)", "INHIBITION": 85.3}
{"smiles": "Cc1nc(CNC(=O)Nc2cc(F)ccc2OC(F)F)no1", "INHIBITION": 5.91}
